Compounds with a hit are over-represented: about 13% of the library has one in this group of screens.
CHOP inhibitor: inhibitors of CHOP promoter induction, primary screen, cell-based, unfolded protein response, luciferase reporter | CHO-K1 CHOP-promoter luciferase, tunicamycin-induced, 15-18 h | inhibition, % at 10 µM | AID 2732, 2010 | 220,000 tested, 3.8% active;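 active = compounds that reduced the stress-induced luciferase reporter signal by more than about 70% of percent inhibition, limit read from the data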;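 note: 0% = tunicamycin plus vehicle and 100% = wells without tunicamycin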
RAM network inh: inhibitors of the yeast RAM network, primary screen, dse1pr::URA3 reporter, 5-FOA selection | AID 868, 2007 | 190,000 tested, 1.8% active | inhibition, % at 50 µM | S. cerevisiae dse1pr::URA3 reporter, 5-FOA growth OD615, 2 d; analog-sensitive cbk1-as2 kinase mutant strain;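 active = inhibition above a set limit, 3 SD over mean compound inhibition, cut at about 8.4% in these data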;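 note: 0% = DMSO-only wells with no growth and 100% = 10 µM 1-NA-PP1 full growth; inhibition rescues growth on 5-FOA so higher OD means more RAM inhibition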
WT yeast gro inh: growth inhibition of WT strain, primary screen, mitochondrial fusion inhibitor project, WT and mutant strains, chemical genetic. mitochondrial fusion phenotypic screen. inhibition, % at 10 µM. 190,000 tested, 2.1% active; in the data active = inhibition above about 58%; tested in S. cerevisiae
L major viab: Leishmania major promastigote growth inhibition, primary screen; Leishmania major promastigotes, resazurin fluorescence viability; inhibition, % at 10 µM; 200,000 tested, 9% active; AID 1063, 2008; in the data active = inhibition above about 50%;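 note: promastigotes grown with compound for 44 hours at 28 °C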
CHOP confirm: retest of CHOP induction inhibitors, confirmation, cell-based | CHO-CHOP promoter luciferase reporter, tunicamycin-induced, luminescence | shares compounds with CHOP inhibitor | AID 504437, 2011 | 2,100 tested, 45% active | inhibition, % at 10 µM;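 active = mean of three repeat readings of reporter signal inhibition above a set limit, cut at about 70% in these data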;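 note: 0% = tunicamycin plus vehicle and 100% = wells lacking tunicamycin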
* hit, by the source's call; . = not tested or not shown.

SMILES	CHOP inhibitor	RAM network inh	WT yeast gro inh	L major viab	CHOP confirm
O=c1[nH]c(=O)n(C2CCCCC2)c(O)c1/C=C/C=Nc1ccccc1	100*	.	.	.	36
C=CCN1CC[C@]23c4c5ccc(O)c4O[C@@H]2/C(=N/N=C2\CC[C@@]4(O)C6Cc7ccc(O)c8c7[C@@]4(CCN6CC=C)[C@@H]2O8)CC[C@@]3(O)C1C5	8	.	.	.	.
CCCN(CCC)C1CCc2ccc(O)cc2C1 (stereo not drawn)	3	.	.	.	.
COc1ccc(CN2C(=O)NC(=O)/C(=C\c3ccco3)C2=O)cc1	105*	1	0	-7	-29
CCCCN1C(=O)C(C2c3ccccc3C(=O)N2Cc2ccccc2)C(=O)NC1=S (stereo not drawn)	-17	-1	-5	-15	.
CCCCCCCSc1cc(OC)c(CCNC)cc1OC	100*	0	94*	100*	3
NCC#Cc1ccccc1	5	.	.	.	.
COc1cc(CN=C(C)c2c(O)n(C3CCCCC3)c(=O)[nH]c2=O)cc(OC)c1	18	.	.	.	.
CCN1C(=O)NC(=O)/C(=C/c2cc(C)n(-c3sc(C)c(C)c3C#N)c2C)C1=O	5	1	10	0	.
OC(c1ccccc1)(c1ccccc1)C1CCNCC1	108*	-1	7	1	18
COc1cc(OC)cc(C(=O)Nc2ccc(Br)cc2C(=O)c2ccccc2)c1	-1	1	3	3	.
COc1ccccc1CCNCc1cc2c(cc1[N+](=O)[O-])OCO2	-18	-1	-3	27	.
O=C(/C=C/c1ccc2c(c1)OCO2)c1c(O)n(CCc2ccccc2)c(=O)[nH]c1=O	12	.	.	.	.
Cc1cccc(CN2CCCC(C(=O)c3ccc4c(c3)OCO4)C2)n1 (stereo not drawn)	-17	1	-3	31	.
CCCCCCOC(=O)c1ccccc1N	97*	1	10	-8	103*
O=c1[nH]c(O)c(C=Nc2ccccc2Sc2ccccc2)c(=O)[nH]1	100*	.	.	.	-34
CC(C)n1c(O)c(C2c3cc(Cl)ccc3Oc3[nH]c(=O)n(C(C)C)c(=O)c32)c(=O)[nH]c1=O (stereo not drawn)	107*	.	.	.	62
CC(=O)OC[C@]12CCC(C)=C[C@H]1O[C@@H]1[C@H](O)[C@@H](OC(C)=O)[C@@]2(C)[C@]12CO2	104*	.	.	.	123*
COc1cc(C2SCC(=O)Nc3c2c(=O)[nH]n3C2CCCCCC2)cc(OC)c1OC (stereo not drawn)	11	5	3	-4	.
C[Se]C[C@H](N)C(=O)O	-5	.	.	.	.
CCCCCn1c(=O)c(C(=O)Nc2nc3ccccc3[nH]2)c(O)c2ccccc21	98*	.	.	.	109*
CCOC(=O)C1=C(N)OC2=C(C(=O)CC(C)(C)C2)C12C(=O)Nc1ccccc12 (stereo not drawn)	45	1	8	-6	.
CCCCn1c(=O)c(C(=O)Nc2cnccn2)c(O)c2ccccc21	99*	-1	9	52*	93*
O=C1NC(=O)C2(Cc3ccccc3N3CCCC32)C(=O)N1Cc1ccccc1 (stereo not drawn)	24	0	-2	-3	.
C=C(C=O)CC1CC(O)[C@]2(C)OC3CC4OC5C[C@]6(C)O[C@]7(C)CCC8OC9C[C@]%10(C)OC%11C(C)=CC(=O)OC%11CC%10OC9C[C@@H](C)C8OC7CC6O[C@]5(C)CC5OC5C4OC3CC2O1 (stereo partly drawn)	105*	-1	82*	101*	127*
SMILES	CHOP inhibitor	RAM network inh	WT yeast gro inh	L major viab	CHOP confirm
O=c1[nH]c(O)c(C=Nc2ccccc2[N+](=O)[O-])c(=O)[nH]1	12	1	12	-7	.
O=C1C2CCCN2C(c2cccc(Cl)c2)N1c1ccccn1 (stereo not drawn)	12	0	1	-4	.
COC(=O)C(O)(c1ccc(NC(=S)NC(=O)c2ccc(Cl)cc2Cl)c(C)c1)C(F)(F)F (stereo not drawn)	98*	9.3*	75*	6	106*
CCN1/C(=C\C=C\C2=[N+](CC)c3ccccc3C2(C)C)C(C)(C)c2ccccc21	103*	0	89	99*	140*
c1ccc2c(c1)CSc1ccccc1C2C1=NCCN1 (stereo not drawn)	0	0	2	-2	.
CCOP(=O)(Cc1cc(C#N)oc1C)OCC	-4	1	4	-5	.
COCCCn1c(N)c(C(=O)NCCC(C)C)c2nc3ccccc3nc21	99*	-1	43	3	99*
CCOC(=O)c1c(/N=C/c2c(O)n(-c3cccc(C)c3)c(=O)[nH]c2=O)sc2c1CCCC2	98*	2	32	-5	88*

From PubChem BioAssay
